Screening data deposited in PubChem BioAssay by National Center for Advancing Translational Sciences (NCATS).
Compounds with a hit are over-represented: about 21% of the library has one in this group of screens.
Shiga inhibitor = Shiga toxin inhibition; Vero cells, Shiga toxin protein synthesis inhibition reporter; inhibition, % at 38.7 µM; 290,000 tested, 9.2% active; in the data active means inhibition mostly above about 28%, no sharp cut-off; inactive means mostly below about 43%; further: 0% is about no effect
Pf growth 96h = P. falciparum growth inhibition at 96 hour, primary screen for plastid delayed-death inhibitors. P. falciparum luciferase reporter growth, 96 h. Potency, µM (top dose mostly 28.7 µM), inactives show top-dose activity change, negative = inhibition, most hits filed as inhibitors. 320,000 tested, 6.9% active. AID 504834; further: potency means the concentration at half of the fitted maximal effect; on the % scale 0 is the no-effect control and ±100 the full control effect
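P. falciparum expressing integrated firefly luciferase grown in erythrocytes (2% hematocrit, 0.05% parasitemia final) with compounds for 96 hours at 37 C, 5% CO2. Growth inhibition read as loss of luminescence after adding luciferase detection reagent.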
HCMV inh = human cytomegalovirus inhibition. activity change, negative = inhibition, % at 57.5 µM. 410,000 tested, 4.5% active. HFF cells, HCMV-luciferase reporter, 72 h; hits give low values; in the data active means activity change below about -60%; inconclusive means no clear call, values can overlap the other calls; inactive means above about -39%; further: on the % scale 0 is the no-effect control and ±100 the full control effect
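Steps: HFFs plated, 16 h 37C; compounds added; HCMV-luciferase added to MOI 1 PFU/cell; 72 h 37C; OneGlo reagent, 5 min room temperature; luminescence read, normalized to controls.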
Cycloheximide cs = affects cycloheximide protein synthesis inhibition readout, counter-screen. cell reporter, cycloheximide protein synthesis inhibition counterscreen. 300,000 tested, 12% active. max response, %; in the data active means max response mostly above about 13%, no sharp cut-off; inactive means mostly below about 14%; further: read at 38.3 µM for the half of the compounds with a filed dose; 0% is about no effect
Pf growth 48h = P. falciparum growth inhibition at 48 hours (one generation). Potency, µM (doses to about 28.7 µM), inactives show at the highest dose activity change, negative = inhibition, usual class: inhibitors. 310,000 tested, 5.9% active. P. falciparum luciferase growth in erythrocytes, 48 h; further: potency means the concentration at half of the fitted maximal effect; on the % scale 0 is the no-effect control and ±100 the full control effect
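Here the parasites carry a stable luciferase gene and grow inside erythrocytes in Albumax-based RPMI medium with compound for one erythrocytic cycle. Activity is scored as loss of luminescent signal.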
HCV inh = inhibitors of hepatitis C virus infection; Huh7.5.1 HCVcc-Cre infection, luciferase reporter, 44 h; Potency, µM (titrated, usually from 41.8 µM), without a hit: at the top dose activity change, negative = inhibition, actives largely listed as inhibitors; 340,000 tested, 3.4% active; further: potency means the concentration at half of the fitted maximal effect; on the % scale 0 is the no-effect control and ±100 the full control effect
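Compounds are dispensed onto cells plated 4 h earlier at 1,000 per well, with HCVcc-Cre virus (about 0.5 moi) added next. Following 44 h of culture, luminescent signal is measured for 15 sec after 15 min with substrate at room temperature.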
The depositor's hits bear a star; ? = inconclusive; . = not tested or not shown. Unless noted, the call rests on the fitted dose curve; in most records, active means well fitted inhibition curve with a large enough effect; inconclusive means small, poorly fitted or top-dose-only effect, or another doubt; inactive means no such curve, though single readings can be large or run the other way.

SMILES | Shiga inhibitor | Pf growth 96h | HCMV inh | Cycloheximide cs | Pf growth 48h | HCV inh
COc1ccc(-c2nc3n(n2)C(c2ccc(OC)cc2)C(C(=O)Nc2cccnc2)=C(C)N3)cc1 (stereo not drawn) | . | . | -1.4 | . | . | .
Cc1ccc2c(c1)c(=O)c1c3n2CCN(CC#N)C3CC1 (stereo not drawn) | 5.0 | 30.5% | ? | 1.4 | 0.6% | 1.6%
CC(=O)c1cccc(NC(=O)Cn2c(=O)oc3cc(S(=O)(=O)NC4CCCC4)ccc32)c1 | . | . | 7.3 | . | . | .
O=[N+]([O-])c1ccc(-c2ccc(/C=N/O)o2)cc1 | 108.8* | 78.2% | 79.8 | 33.3* | 84.3% | -3.9%
O=c1cc(-c2ccccc2)nc(SCc2ccccc2F)[nH]1 | 6.5 | 2.5% | -31.3 | -3.6 | -4.0% | 2.6%
CCOc1cc(/C=C/C(=O)OCC(=O)NCC2CCCO2)cc(Cl)c1OC (stereo not drawn) | . | . | 6.7 | . | . | ?
CCc1cc(=O)[nH]c(-n2[nH]c(-c3ccccc3)cc2=O)n1 | 23.3 | -5.5% | -29.1 | 3.8 | 2.6% | -0.9%
Cc1ccc2cc3cc(C(=O)NCCCN4CCc5ccccc5C4)oc3nc2c1 | 35.3 | . | 54.8 | 29.9* | 8.28µM* | ?
Cc1ccc2c(c1)c1nc3ccccc3nc1n2CCN1CCOCC1 | 6.2 | . | -14.0 | 10.9* | 18.4% | 12.6µM*
CCOc1cc(/C=N/Nc2nc3ccccc3[nH]2)cc(Br)c1OCC(=O)N(C)C | -10.7 | ? | -12.5 | 12.6 | ? | ?
COC(=O)CNC(=O)Nc1cc(C(=O)NCc2ccc(C)cc2)ccc1N1CCCC1 | . | . | 10.2 | . | . | .
COc1cccc(/C=C(/C(=O)OCC(=O)NCC2CCCO2)c2ccccc2)c1 (stereo not drawn) | -11.4 | 49.0% | -32.1 | 10.1 | ? | -14.7%
COc1cccc(C(=O)Nc2cc3c(cc2N2CCOCC2)n(C)c(=O)n3C)c1 | 10.8 | ? | -23.9 | -6.9 | -7.1% | 8.9%
CC(NC(=O)Cc1ccc(-c2ccccc2)cc1)c1ccccc1 (stereo not drawn) | 18.6 | 0.9% | -28.3 | -2.4 | -6.1% | 14.1µM*
Cc1ccc(NC(=O)c2oc3ccccc3c2C)nc1 | 88.2* | 152.6% | 126.2 | 63.3* | 113.8% | -28.7%
COc1ccc(CCNc2ncnc3c2nnn3C)cc1 | . | . | -31.7 | . | . | .
O=C(COC(=O)COc1ccc(Br)cc1)NC1CCCC1 | . | . | 3.9 | . | . | 10.4%
O=C(Cn1nc(CNc2ccc(Cl)cc2)[n+]2c1CCCCC2)c1ccccc1 | -3.0 | ? | ? | 2.2 | 0.928µM* | 13.3%
CCOC(=O)c1[nH]c2ccccc2c1NC(=O)c1cc(OC)cc(OC)c1 | . | . | 5.7 | . | . | .
O=C(/C=C/c1ccc(Cl)cc1Cl)c1ccc[nH]1 | 74.6* | 3.6% | 44.0 | 33.7* | -17.2% | 1.1%
Cc1nn(CCCC(=O)NCCc2ccc(Cl)cc2)c(=O)c2nn(-c3ccccc3)c(C)c12 | 21.6 | 13.1µM* | -28.9 | -1.0 | -13.5% | ?
Cc1ccc2c(c1)c1c3n2CCN(CC#N)C3CCC1 (stereo not drawn) | -2.4 | ? | 29.5 | -1.3 | ? | -8.1%
Cc1nn(-c2ccc(Br)cc2)c(=O)c2ccccc12 | 124.6* | 200.4% | 101.4 | 69.7* | 105.2% | 12.6%
Cc1ccc2c(c1)c1c3n2CCN(C(=O)Cn2c(-c4ccccc4)noc2=O)C3CCC1 (stereo not drawn) | -12.5 | 9.28µM* | 24.6 | -1.0 | 0.185µM* | ?
COc1ccc(/C=C2/CCc3ccccc3C2=O)cc1OC | 73.9* | ? | ? | 74.0* | 95.0% | ?
SMILES | Shiga inhibitor | Pf growth 96h | HCMV inh | Cycloheximide cs | Pf growth 48h | HCV inh
COC(=O)CNC(=O)CSc1nc2sc(-c3ccccc3)cc2c(=O)n1-c1ccccc1 | . | . | -20.1 | . | . | -2.8%
Cc1ccc(S(=O)(=O)c2cn(CC(=O)Nc3ccc(F)cc3)c3cc4c(cc3c2=O)OCO4)cc1 | . | . | 1.6 | . | . | .
Cc1ccccc1Cn1nnc2c(=O)[nH]c(C3CCN(C(=O)c4ccccc4Cl)CC3)nc21 | . | . | -21.2 | . | . | .
COc1ccc(/C=C2\OC(=O)c3c(OC)cccc32)cc1OC | 53.5 | 29.3% | 66.1 | 37.7* | 10.7% | ?
CN(C)/C=C/C(=O)/C=C/c1ccc(Cl)cc1Cl | 102.2* | 53.5% | -16.4 | 34.1* | 357.6% | -5.2%
COc1ccc2cc3cc(C(=O)N4CCN(c5ccccc5)CC4)oc3nc2c1 | -9.8 | . | -1.9 | -6.2 | . | 7.5%
Cc1ccc(C2=Nc3ccc(Br)cc3C(c3ccncc3)=NN2)cc1 | 69.8 | 23.1% | 0.2 | 28.4* | ? | -15.3%
O=S(=O)(c1ccc(Cl)cc1)N1CCN(c2nc(-c3ccc(F)cc3)nc3cc(Cl)ccc23)CC1 | 3.4 | . | . | 2.6 | . | .
CCOc1ccc(NC(=O)CN(C)CC(=O)Nc2ccc(Br)cc2F)cc1OCC | -3.4 | -20.1% | 6.2 | -1.1 | 3.0% | ?
CC1(C)CC(=O)C(C=NCCN2CCN(CC(=O)Nc3ccc(Cl)cc3)CC2)=C(O)C1 | -1.3 | 19.8% | -8.4 | 7.2 | -6.0% | 12.6µM*
COc1ccc2occ(C(=O)c3ccc(N)cc3)c2c1 | 70.5* | 321.2% | -14.5 | 39.2* | 341.0% | -14.8%
COc1ccc2occ(NC(C)=O)c2c1 | -9.5 | 62.5% | -28.1 | 1.9 | 3.6% | -4.4%
CCOc1ccccc1CNC(=O)C1CCN(Cc2cc3ccccc3n2Cc2ccccc2)CC1 | . | . | 13.7 | . | . | .
Cc1ccc(-n2nc3c(=O)n(CC(=O)NC(C)CCc4ccccc4)nc(C)c3c2C)cc1 (stereo not drawn) | 5.7 | ? | . | -2.3 | 0.6% | 2.24µM*
OC(COCc1ccc(Cl)cc1)CN1CC=C(c2ccccc2)CC1 (stereo not drawn) | -9.7 | 3.29µM* | -33.2 | -3.7 | 9.28µM* | -4.5%
CC(=O)NC(Cc1ccc(N(CCCl)CCCl)cc1)C(=O)NC(CC(C)C)C(=O)O (stereo not drawn) | -5.8 | 10.4µM* | 15.1 | 0.2 | 14.3% | -22.1%
OCC#Cc1cnc2ccccc2c1 | 21.4 | ? | -36.6 | 25.6* | 34.6% | 4.1%
COc1ccc2c3c(n(C)c2c1)[C@@H](CO)N(C(C)=O)CC31CN(Cc2nccs2)C1 | . | . | 5.3 | . | . | .
O=C(/C=C/c1ccccc1Cl)c1ccc[nH]1 | 51.5* | ? | -62.5* | 36.3* | 38.9% | ?
O=C(c1cccc(C(F)(F)F)c1)C1CCCN(C(=O)CN2CCCC2=O)C1 (stereo not drawn) | 50.3 | 14.4% | -18.2 | 17.3* | 28.3% | 16.6%
Cc1cccc(NC(=O)CSc2nc3ccccc3nc2N2CCCCC2)c1C | . | . | 5.8 | . | . | .
CC(C)CC(NC(=O)COc1ccccc1)C(=O)O (stereo not drawn) | -20.6 | 11.7µM* | -14.3 | -2.8 | -2.3% | 15.4%
CCOc1ccc(-n2c(C)nc3c(cnn3-c3ccc(Cl)cc3)c2=O)cc1 | -10.1 | 61.6% | -25.6 | -1.4 | -13.2% | 10.9%
Cc1cccc(NC(=O)COC(=O)c2cc(C)oc2C)c1 | -2.1 | 8.1% | -29.8 | 24.8 | 3.1% | -5.6%
